From PubChem BioAssay (NCI) come the findings set out here.

Among the test systems are HCT-15 colon; HT29 colon; SNB-75 CNS; SNB-19 CNS; U251 CNS; PC-3 prostate; SK-MEL-5 melanoma; UACC-62 melanoma; LOX IMVI melanoma; SK-MEL-28 melanoma; SK-MEL-2 melanoma; EKVX NSCLC; SN12C renal; UO-31 renal; TK-10 renal; ACHN renal; CAKI-1 renal; A498 renal; CCRF-CEM leukemia; MOLT-4 leukemia.
What all share (assay): NCI-60 one-dose screen, 48 h (100 = growth as untreated, 0 = no growth, -100 = all killed)
Settings in all cases: 10 µM unless noted

About 83,000 compounds went through this panel and 20% of them were active in at least one assay; those are over-represented in the sample as a whole.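 For each line, cells grew in 96-well plates with the test compound present at a single concentration for 48 hours.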 Values without a mark were called inactive. Calls of active or inactive are those of the source. How the source made its calls: active means growth percent below 10; inactive means the rest.

As for `O=C1CCC(C(=O)N/N=C/c2cc(F)ccc2F)N1` (stereo not given), the growth in the assay on HCT-15 colon was 98.6%; in the assay on HT29 colon, 106%; in the assay on SNB-75 CNS it was 80.7%; in the assay with SNB-19 CNS, 98.9%; with U251 CNS, 98%; in the assay with PC-3 prostate, 95.8%. For the same molecule, the growth with SK-MEL-5 melanoma is 100%; in the assay on UACC-62 melanoma, 98.1%; in the assay with LOX IMVI melanoma, 95.1%; with SK-MEL-28 melanoma it was 108%; with SK-MEL-2 melanoma, 97.8%; in the assay with EKVX NSCLC, 100%. The growth is 96.6% in the assay with SN12C renal; 92.4% in the assay with UO-31 renal; 104% with TK-10 renal; 100% in the assay on ACHN renal; 98% in the assay on CAKI-1 renal; 106% with A498 renal. The growth with CCRF-CEM leukemia is 103%; with MOLT-4 leukemia it was 101%.

On to `O=C(OCc1ccc2c(Cl)cc(Cl)c(O)c2n1)N1CCN(C(=O)c2cc3ccccc3[nH]2)CC1`, for which the growth in the assay with HCT-15 colon was 22.2%; with HT29 colon, 59.3%; in the assay on SNB-75 CNS, 36.3%; in the assay with SNB-19 CNS it was 24.5%; in the assay on U251 CNS it was 13.6%; in the assay on PC-3 prostate, 24.9%. Moreover, the growth with SK-MEL-5 melanoma was 25.1%; in the assay with UACC-62 melanoma it was -2.56% (active); with LOX IMVI melanoma it was 24.6%; in the assay on SK-MEL-28 melanoma it was 39.2%; in the assay with SK-MEL-2 melanoma, 27.2%; with EKVX NSCLC, 23.5%. Also, the growth with SN12C renal was 28.1%; with UO-31 renal it was 4.4% (active); with TK-10 renal, 42.6%; with ACHN renal, 11.6%; in the assay with CAKI-1 renal, 17.1%; in the assay on A498 renal it was 14.2%. Also, the values for the growth in the assay with CCRF-CEM leukemia and in the assay on MOLT-4 leukemia were 21% and 20.5%, respectively.

In the case of `O=C(c1cccc(N2CCOCC2)n1)c1c[nH]c2ccccc12`, the growth was 95.7% in the assay with HCT-15 colon; 105% in the assay with HT29 colon; 82% in the assay with SNB-75 CNS; 99.4% in the assay with SNB-19 CNS; 91.7% with U251 CNS; 83.5% in the assay with PC-3 prostate. Besides, the growth in the assay with SK-MEL-5 melanoma is 93.8%; in the assay with UACC-62 melanoma, 82.8%; with LOX IMVI melanoma, 93%; in the assay on SK-MEL-28 melanoma, 98.6%; in the assay with SK-MEL-2 melanoma it was 103%; in the assay on EKVX NSCLC, 76.3%. For the same molecule, the growth in the assay with SN12C renal was 89.9%; in the assay with UO-31 renal, 66.9%; with TK-10 renal, 120%; with ACHN renal it was 86.5%; with CAKI-1 renal, 76%; in the assay on A498 renal, 85.2%. Further, the growth was 97.2% in the assay on CCRF-CEM leukemia and 100% in the assay on MOLT-4 leukemia.

Turning to `COc1ccc(Nc2ncc(I)c(NCCCNC(=O)C3CCC3)n2)cc1`, the growth in the assay on HCT-15 colon is -18.8% (active); in the assay with HT29 colon, 12.5%; in the assay with SNB-75 CNS it was 39.4%; in the assay on SNB-19 CNS, 24.5%; in the assay on U251 CNS it was 2.43% (active); with PC-3 prostate, 23.8%. Further, the growth in the assay on SK-MEL-5 melanoma was 23.3%; with UACC-62 melanoma, 22.9%; in the assay with LOX IMVI melanoma, -11.3% (active); in the assay with SK-MEL-28 melanoma, 43.4%; in the assay on SK-MEL-2 melanoma it was 35.5%; in the assay with EKVX NSCLC, 21.9%. For the same molecule, the growth in the assay with SN12C renal is 19.8%; in the assay on UO-31 renal, -94.1% (active); in the assay with TK-10 renal, -14.5% (active); in the assay on ACHN renal it was -21% (active); with CAKI-1 renal, 0.394% (active); in the assay on A498 renal, -51.4% (active). Moreover, the growth in the assay with CCRF-CEM leukemia was 2.24% (active); in the assay on MOLT-4 leukemia it was 10.5%.

As for `CCn1cc(C(=O)N/N=C/c2ccccc2)c(=O)c2cc(F)c(N3CCNC(C)C3)c(F)c21` (stereo not given), the growth in the assay on HCT-15 colon is -86.5% (active); with HT29 colon, -92% (active); in the assay on SNB-75 CNS, 92.8%; in the assay with SNB-19 CNS, 18.9%; in the assay on U251 CNS, -92.3% (active); in the assay with PC-3 prostate, 48.9%. For the same molecule, the growth with SK-MEL-5 melanoma was 11.9%; in the assay on UACC-62 melanoma, -27.9% (active); in the assay with LOX IMVI melanoma, -87.3% (active); with SK-MEL-28 melanoma it was -78.8% (active); with SK-MEL-2 melanoma, 93.4%; with EKVX NSCLC, 34.3%. The growth in the assay with SN12C renal was 61.7%; in the assay with UO-31 renal, 47.5%; in the assay with TK-10 renal it was 82.7%; in the assay on ACHN renal, 56.8%; with CAKI-1 renal it was 45.8%; in the assay on A498 renal, 99.6%. In addition, the growth with CCRF-CEM leukemia is -52.1% (active); in the assay on MOLT-4 leukemia, -24.5% (active).

Consider `O=C(/C=C/c1ccccc1)N(C1CCCCC1)C1CCCCC1`, for which the growth is 86.3% in the assay with HCT-15 colon; 68.6% in the assay with HT29 colon; 81.4% with SNB-75 CNS; 87.7% in the assay with SNB-19 CNS; 84.3% in the assay on U251 CNS; 60.2% in the assay on PC-3 prostate. Further, the growth with SK-MEL-5 melanoma is 89.9%; in the assay on UACC-62 melanoma it was 75%; in the assay on LOX IMVI melanoma, 92.3%; in the assay on SK-MEL-28 melanoma it was 97.9%; in the assay on SK-MEL-2 melanoma, 82.9%; in the assay on EKVX NSCLC, 85.1%. Besides, the growth is 97.3% with SN12C renal; 97% with UO-31 renal; 112% with TK-10 renal; 86% in the assay with ACHN renal; 66.8% with CAKI-1 renal; 93.4% in the assay on A498 renal. Moreover, the figures for the growth in the assay on CCRF-CEM leukemia and in the assay on MOLT-4 leukemia were 79.6% and 92.1%, respectively.

Take `CN(C)Cc1ccc(NC(=O)c2cncc(C#Cc3cnc(N)c4ncccc34)c2)cc1C(F)(F)F`: the growth with HCT-15 colon is -50.6% (active); in the assay with HT29 colon, -50.1% (active); in the assay on SNB-75 CNS it was 82.2%; with SNB-19 CNS, -8.43% (active); in the assay with U251 CNS it was -57.5% (active); in the assay with PC-3 prostate it was 92.2%. For the same molecule, the growth in the assay with SK-MEL-5 melanoma is 24.8%; in the assay on UACC-62 melanoma it was 45.1%; in the assay on LOX IMVI melanoma it was -79.9% (active); in the assay with SK-MEL-28 melanoma, -83.1% (active); in the assay with SK-MEL-2 melanoma, 40.5%; in the assay on EKVX NSCLC it was 89.4%. The growth in the assay on SN12C renal was 69.9%; in the assay on UO-31 renal, -82% (active); in the assay with TK-10 renal it was 110%; in the assay with ACHN renal, -81.8% (active); in the assay on CAKI-1 renal, 83%; in the assay on A498 renal it was 60.6%. The growth in the assay with CCRF-CEM leukemia was -6.13% (active); in the assay with MOLT-4 leukemia, 43.5%.

Turning to `COc1cc(-c2cc(-c3ccc(Nc4nc(Nc5ccc(Cl)cc5)nc(Nc5ccc(Cl)cc5)n4)cc3)no2)cc(OC)c1OC`, the growth is 81.2% in the assay on HCT-15 colon; 78.8% in the assay on HT29 colon; 74.6% in the assay on SNB-75 CNS; 81.6% in the assay on SNB-19 CNS; 73.4% with U251 CNS; 60.1% with PC-3 prostate. Also, the growth was 61.2% in the assay on SK-MEL-5 melanoma; 82.1% with UACC-62 melanoma; 73.3% in the assay with LOX IMVI melanoma; 88% with SK-MEL-28 melanoma; 55.2% in the assay on SK-MEL-2 melanoma; 67.1% in the assay on EKVX NSCLC. Also, the growth in the assay with SN12C renal is 106%; in the assay on UO-31 renal, 61.6%; with TK-10 renal it was 108%; with ACHN renal, 78.9%; in the assay on CAKI-1 renal, 75.4%; in the assay with A498 renal, 68.3%. Moreover, the values for the growth with CCRF-CEM leukemia and in the assay with MOLT-4 leukemia were -5.88% (active) and -10.3% (active), respectively.
